Assay results as given in PubChem BioAssay (EPA / NIEHS).
Several values for one entry are separate records, joined by “and”; a condition that tells them apart may be missing. Equal entries are not always repeated. Records with an inconclusive call do not appear. Activity calls are given as the source filed them. Rule for the calls, unless noted: active = hit-call score of the fitted dose curve at least 0.9, where 1 is the maximum; inconclusive = response in the unintended direction; inactive = score below 0.9.

How the values were obtained:
DIO1 (gene 1733) = experiment: CCTE_GLTED_hDIO1: CCTE's human Deiodinase 1 (DIO1) Inhibition Assay, Great Lakes Toxicology and Ecology Division (GLTED) Lab (AID 2283987);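 note: isolated human DIO1 enzyme in a cell-free setup rather than cells; enzyme activity read as free iodide liberated from substrate via Sandell-Kolthoff colorimetry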
Procedure: CCTE_GLTED_hDIO1 is a cell-free, single-readout assay designed to test the inhibitory activity of chemicals toward human iodothyronine Deiodinase type 1 (DIO1) enzyme. Enzyme is incubated in presence of test chemical for 3 hours during which uninhibited enzyme liberates free iodide from substrate. Free iodide is measured in a second step using the Sandell-Kolthoff method.CCTE_GLTED_hDIO1 is the assay component measured from the CCTE_GLTED_hDIO1 assay. It is designed to make measurements of enzyme activity, a form of enzyme reporter, as detected with absorbance signals by spectrophotometry.Data from the assay component CCTE_GLTED_hDIO1 was analyzed into 1 assay endpoint. This assay endpoint, CCTE_GLTED_hDIO1, was analyzed in the positive analysis fitting direction relative to DMSO as the negative control and baseline of activity. Using a type of enzyme reporter, loss-of-signal activity can be used to understand changes in the enzymatic activity as they relate to the gene DIO1. Furthermore, this assay endpoint can be referred to as a primary readout, because the performed assay has only produced 1 assay endpoint. To generalize the intended target to other relatable targets, this assay endpoint is annotated to the 'deiodinase' intended target family, where the subfamily is 'deiodinase Type 1'.
[…] assay, developed at Great Lakes Toxicology and Ecology Division (GLTED) within the EPA's Center for Computational Toxicology and Exposure (CCTE), is designed to test the chemicals' ability to inhibit DIO1. Assay is based on iodide release measured by the Sandell-Kolthoff method and is run in 96-well plate format with assay plates run in triplicate (n=3). The method used for the deiodinase assay was largely based on Renko et al. (2012, 2015). These works describe the utilization of the SK reaction to measure deiodinase-liberated iodide in a 96-well-plate format. The SK reaction is based on the reduction of the yellow-colored cerium IV to the non-colored cerium III by arsenic, with the rate of this reaction increased in the presence of iodide in a concentration-dependent manner (Sandell and Kolthoff, 1937). Iodinated test chemicals can interfere as competitive inhibitors, or if the stock chemical has contaminating free-iodide present. Other chemicals, e.g.: nitrite, iron, and thiocyanate can interfere with the Sandell-Kolthoff reaction (see Sandell and Kolthoff, 1937).

[1] = molecular target: Ratio of Nucleoli Translocation and Cytoplasm, AR (gene 367) (UniProt P10275); experiment: UPITT_HCI_U2OS_AR_TIF2_Nucleoli_Cytoplasm_Ratio_Antagonist: University of Pittsburgh U2OS Androgen Receptor-Transcriptional Intermediary Factor 2 (AR-TIF2) Antagonism High Content Imaging Assay for Ratio of Nucleoli Translocation and Cytoplasm (AID 2283999);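 note: antagonists lower the DHT-driven ratio of nucleolar to cytoplasmic red signal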
Method in brief: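 Read-out is the ratio of nucleolar to cytoplasmic AR-RFP fluorescence, imaged by high-content microscopy in U2OS cells coexpressing TIF2-GFP. Single-point 20 uM screen, triplicate confirmation, then 0.195–50 uM dose response; activity referenced to DHT baseline.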

[2] = molecular target: Ratio of Nucleoli Translocation and Cytoplasm, AR (gene 367) (UniProt P10275); experiment: UPITT_HCI_U2OS_AR_TIF2_Nucleoli_Cytoplasm_Ratio_Agonist: University of Pittsburgh U2OS Androgen Receptor-Transcriptional Intermediary Factor 2 (AR-TIF2) Agonism High Content Imaging Assay for Ratio of Nucleoli Translocation and Cytoplasm (AID 2284000);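 note: hits raise the red nucleolar to cytoplasm ratio above vehicle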
Method in brief: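 Primary screen at 20 uM final (0.2% DMSO), then triplicate confirmation and dose-response from 0.195 to 50 uM final (0.5% DMSO). Cells: U2OS with AR-RFP and TIF2-GFP. Endpoint is the nucleoli/cytoplasm red-fluorescence ratio, gain-of-signal vs DMSO.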

[3] = CCTE_Harrill_HTTr_Viability_PRF_DMEM_24hr: (Pilot) CCTE's 24-hour Cell Viability Assessment for the High-Throughput Transcriptomics (HTTr) Platform, in MCF-7 cells cultured in phenol red-free DMEM + 10% charcoal-stripped fetal bovine serum, Harrill Lab (AID 2283980; active = hit-call score of the fitted dose curve at least 0.9, where 1 is the maximum; inactive = score below 0.9)
Source text: This is a cell-based assay that evaluates cell viability using high content imaging to evaluate membrane integrity using propidium iodide dye exclusion in a 384 well format.One of seven assay components measured from the CCTE_Harrill_HTTr_Viability assay. This was part of a pilot experiment. This is a cell-based assay that evaluates cell viability in MCF-7 cells cultured in phenol red-free DMEM + 10% charcoal-stripped fetal bovine serum. High content imaging is used to evaluate membrane integrity using propidium iodide dye exclusion. Measurements are taken at 24 hours after chemical dosing in 384-well format.The assay component endpoint CCTE_Harrill_HTTr_Viability_PRF_DMEM_24hr was analyzed with bidirectional fitting relation to DMSO as the negative control and baseline of activity. Using a type of viability reporter to understand changes in cytotoxicity, gain-of-signal activity can be used to evaluate membrane integrity using propidium iodide dye exclusion. To generalize the intended target to other relatable targets, this assay endpoint is annotated to cell cycle, where the subfamily is cytotoxicity.
(§1) Chemicals were tested in MCF7 cells in an eight point dilution series with a twenty-four hour exposure duration.

[4] = CCTE_Harrill_HTTr_Apoptosis_DMEM_6hr: (Pilot) CCTE's 6-hour Apoptosis Assessment for the High-Throughput Transcriptomics (HTTr) Platform, in MCF-7 cells cultured in DMEM + 10% fetal bovine serum, Harrill Lab (AID 2283981; active = hit-call score of the fitted dose curve at least 0.9, where 1 is the maximum; inactive = score below 0.9)
Method in brief: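 MCF-7 cells grown in DMEM + 10% FBS were exposed for 6 hours to an eight-point dilution series. CellEvent Caspase 3/7 Green signal was imaged; activity fitted bidirectionally against DMSO.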

[5] = CCTE_Harrill_HTTr_Apoptosis_DMEM_12hr: (Pilot) CCTE's 12-hour Apoptosis Assessment for the High-Throughput Transcriptomics (HTTr) Platform, in MCF-7 cells cultured in DMEM + 10% fetal bovine serum, Harrill Lab (AID 2283982; active = hit-call score of the fitted dose curve at least 0.9, where 1 is the maximum; inactive = score below 0.9)
Method in brief: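 Caspase-3/7 activity was measured by high-content imaging (CellEvent Caspase 3/7 Green) after a 12-hour exposure of MCF-7 cells grown in DMEM with 10% FBS. Eight-point concentration series, fitted bidirectionally against vehicle.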

[6] = CCTE_Harrill_HTTr_Apoptosis_DMEM_24hr: (Pilot) CCTE's 24-hour Apoptosis Assessment for the High-Throughput Transcriptomics (HTTr) Platform, in MCF-7 cells cultured in DMEM + 10% fetal bovine serum, Harrill Lab (AID 2283983; active = hit-call score of the fitted dose curve at least 0.9, where 1 is the maximum; inactive = score below 0.9)
Source text: This is a cell-based assay that evaluates apoptosis using high content imaging to evaluate activation of caspase-3/7 using the CellEvent Caspase 3/7 Green detection reagent in 384-well format.One of seven assay components measured from the CCTE_Harrill_HTTr_Apoptosis assay. This was part of a pilot experiment. This is a cell-based assay that evaluates apoptosis in MCF-7 cells cultured in DMEM + 10% fetal bovine serum. High content imaging is used to evaluate activation of caspase-3/7 using the CellEvent Caspase 3/7 Green detection reagent. Measurements are taken at 24 hours after chemical dosing in 384-well format.The assay component endpoint CCTE_Harrill_HTTr_Apoptosis_DMEM_24hr was analyzed with bidirectional fitting relation to DMSO as the negative control and baseline of activity. Using a type of viability reporter, gain-of-signal activity can be used to evaluate activation of caspase-3/7 using the CellEvent Caspase 3/7 Green detection reagent to understand changes in apoptosis. To generalize the intended target to other relatable targets, this assay endpoint is annotated to cell cycle, where the subfamily is apoptosis.
as §1

[7] = CCTE_Harrill_HTTr_Apoptosis_PRF_DMEM_6hr: (Pilot) CCTE's 6-hour Apoptosis Assessment for the High-Throughput Transcriptomics (HTTr) Platform, in MCF-7 cells cultured phenol red-free DMEM + 10% charcoal-stripped fetal bovine serum, Harrill Lab (AID 2283984; active = hit-call score of the fitted dose curve at least 0.9, where 1 is the maximum; inactive = score below 0.9)
Method in brief: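 Caspase-3/7 activity (CellEvent Green) read by high-content imaging 6 h after dosing, eight concentrations. Cells: MCF-7, phenol red-free DMEM with 10% charcoal-stripped serum. Curves fit both directions against DMSO.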

[8] = CCTE_Harrill_HTTr_Apoptosis_PRF_DMEM_12hr: (Pilot) CCTE's 12-hour Apoptosis Assessment for the High-Throughput Transcriptomics (HTTr) Platform, in MCF-7 cells cultured in phenol red-free DMEM + 10% charcoal-stripped fetal bovine serum, Harrill Lab (AID 2283985; active = hit-call score of the fitted dose curve at least 0.9, where 1 is the maximum; inactive = score below 0.9)
Method in brief: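 Caspase-3/7 activity by CellEvent Green high content imaging after 12 h compound exposure (eight concentrations) in MCF-7 grown in phenol red-free DMEM plus 10% charcoal-stripped serum; DMSO as baseline.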

[9] = CCTE_Harrill_HTTr_Apoptosis_PRF_DMEM_24hr: (Pilot) CCTE's 24-hour Apoptosis Assessment for the High-Throughput Transcriptomics (HTTr) Platform, in MCF-7 cells cultured in phenol red-free DMEM + 10% charcoal-stripped fetal bovine serum, Harrill Lab (AID 2283986; active = hit-call score of the fitted dose curve at least 0.9, where 1 is the maximum; inactive = score below 0.9)
Method in brief: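 Eight concentrations tested for 24 h on MCF-7 grown in charcoal-stripped serum, phenol red-free DMEM. High content imaging of CellEvent Caspase 3/7 Green signal gives apoptosis read-out, fitted both ways relative to DMSO.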

Chain of Ratio of Nucleoli Translocation and Cytoplasm, AR (gene 367) (P10275 whole entry, looked up): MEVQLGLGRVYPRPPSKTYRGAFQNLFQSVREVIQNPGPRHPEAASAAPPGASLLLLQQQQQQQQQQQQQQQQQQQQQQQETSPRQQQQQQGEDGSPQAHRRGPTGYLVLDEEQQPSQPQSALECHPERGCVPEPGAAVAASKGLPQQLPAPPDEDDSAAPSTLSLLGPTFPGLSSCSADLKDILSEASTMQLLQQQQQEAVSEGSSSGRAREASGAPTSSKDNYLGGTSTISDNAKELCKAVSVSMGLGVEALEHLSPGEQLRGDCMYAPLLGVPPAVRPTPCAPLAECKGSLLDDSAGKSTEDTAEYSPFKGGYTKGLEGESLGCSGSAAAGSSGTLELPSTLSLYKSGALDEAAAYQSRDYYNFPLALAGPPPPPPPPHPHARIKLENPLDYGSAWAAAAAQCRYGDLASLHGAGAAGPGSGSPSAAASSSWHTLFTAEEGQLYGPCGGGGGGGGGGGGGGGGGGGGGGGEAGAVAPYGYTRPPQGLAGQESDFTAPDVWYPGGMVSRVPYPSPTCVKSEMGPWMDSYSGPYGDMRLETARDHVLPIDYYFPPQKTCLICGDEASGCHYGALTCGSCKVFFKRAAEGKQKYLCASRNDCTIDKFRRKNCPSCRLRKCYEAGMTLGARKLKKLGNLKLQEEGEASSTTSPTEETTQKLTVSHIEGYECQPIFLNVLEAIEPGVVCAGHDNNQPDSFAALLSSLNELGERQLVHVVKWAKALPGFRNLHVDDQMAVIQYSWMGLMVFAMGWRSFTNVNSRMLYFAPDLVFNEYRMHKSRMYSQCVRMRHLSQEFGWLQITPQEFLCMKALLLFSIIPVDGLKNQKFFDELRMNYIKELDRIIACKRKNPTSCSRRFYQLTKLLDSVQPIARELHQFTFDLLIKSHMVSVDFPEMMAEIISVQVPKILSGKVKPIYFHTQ

Which AC50 (DIO1 (gene 1733)) does the source give for `CCCCCCCCCc1ccc(O)cc1` here?
The AC50 was 90.3 µM (active).

Which results are given for `CCOC(=O)C(O)(c1ccc(Cl)cc1)c1ccc(Cl)cc1`?
outcome [1]: inactive; AC50 [2]: 70.3 µM (active)

Which AC50 (DIO1 (gene 1733)) does the source give for `CCCCCCCCCC[N+](C)(C)CCCCCCCCCC` here?
Its AC50 is 40.7 µM (active).

For `CCC(C)(c1ccc(O)cc1)c1ccc(O)cc1`, which outcome [3] is on record?
Its outcome is “inactive”.

What about the outcome [4] of the same compound?
Its outcome is “inactive”.

And the outcome [5]?
Its outcome is “inactive”.

And the outcome [6]?
Its outcome is “inactive”.

And the outcome [7]?
The outcome was “inactive”.

What about the outcome [8] of the same compound?
The outcome was “inactive”.

And the outcome [9]?
Its outcome is “inactive”.

What does the source list for `CC1=C2C[C@H]3[C@@H](CC=C4C[C@@H](O)CC[C@@]43C)[C@@H]2CC[C@]12O[C@@H]1C[C@H](C)CN[C@H]1[C@H]2C`?
outcome [1]: inactive; outcome [2]: inactive

With `C=CC(=O)NCNC(=O)C=C` as the compound, how does the outcome [1] read?
The outcome was “inactive”.

And the outcome [2]?
The outcome was “inactive”.

Which outcome [1] does the source give for `CCCCCCCCOC(=O)c1ccccc1C(=O)OCCCCCCCC` here?
The outcome was “inactive”.

For `O=C(N[C@H]1CN2CCC1CC2)c1cc2ccoc2cn1`, which outcome [2] is on record?
The outcome was “inactive”.

With `CC#Cc1cc(C)nc(Nc2ccccc2)n1` as the compound, how does the AC50 (DIO1 (gene 1733)) read?
Its AC50 is 27 µM (active).

For `c1cc2ccc3cccc4ccc(c1)c2c34`, which outcome [1] is on record?
Its outcome is “inactive”.

And the outcome [2]?
The outcome was “inactive”.

Which results are given for `O=C(NC(=O)c1c(F)cccc1F)Nc1cc(Cl)c(OC(F)(F)C(F)F)c(Cl)c1`?
outcome [1]: inactive; outcome [2]: inactive

For `NS(=O)(=O)C(F)(F)C(F)(F)C(F)(F)C(F)(F)C(F)(F)C(F)(F)C(F)(F)C(F)(F)F`, which AC50 (DIO1 (gene 1733)) is on record?
The AC50 was 26.8 µM (active).

And the outcome [1]?
The outcome was “inactive”.

And the AC50 [2]?
Its AC50 is 32 µM (active).

Which AC50 [2] does the source give for `CCC(=O)O[C@H]1CC[C@H]2[C@@H]3CCC4=CC(=O)CC[C@]4(C)[C@H]3CC[C@]12C` here?
The AC50 was 0.000508 µM (active).

What does the source list for `CC(C)(c1ccccc1)c1ccc(O)cc1`?
outcome [3]: inactive; outcome [4]: inactive; outcome [5]: inactive; outcome [6]: inactive; outcome [7]: inactive; outcome [8]: inactive; outcome [9]: inactive

With `O=C(O)C(F)(F)C(F)(F)C(F)(F)C(F)(F)C(F)(F)C(F)(F)C(F)(F)C(F)(F)C(F)(F)F` as the compound, how does the AC50 (DIO1 (gene 1733)) read?
The AC50 was 103 µM (active) and 70.6 µM (active).

Which results are given for `Cc1ccccc1CO[C@@H]1C[C@@]2(C(C)C)CC[C@]1(C)O2`?
outcome [1]: inactive; outcome [2]: inactive
